A selection: hits, their analogues and other compounds. The true share with any hit is near 3.4%.
GPR151 activ = activators of human GPR151, primary screen, cell-based, PathHunter beta-arrestin, luminescence. PathHunter beta-arrestin GPR151 cells. activation, % at 11.2 µM. G-protein coupled receptor 151 (Homo sapiens), Q8TDV0. 1% of 650,000 active; in the data active = activation above about 4.9%;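 also: 0% = median of compound wells and 100% = cells with positive control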
TEAD-YAP block = TEAD-YAP interaction inhibition, primary screen, TEAD-YAP interaction inhibitor project, luminescence, HEK-TIYL cells; 1.4% of 640,000 active; AID 1259422, 2018; TEAD-Gal4/YAP UAS-luciferase luminescence; inhibition, % at 9.12 µM; in the data active = inhibition above about 32%;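 also: 0% = median of test compound wells and 100% = reference inhibitor wells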
FBW7 activator = FBW7 E3 ligase activators, primary screen, biochemical, AlphaScreen, human; F-box/WD repeat-containing protein 7 (Homo sapiens), Q969H0; AlphaScreen FBW7–phospho-cyclin E peptide binding, activator screen; normalized activity (activation), % at 26.1 µM; 0.13% of 650,000 active; AID 1259310, 2017; in the data active = normalized activity above about 1.9%;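 also: purified mutant Fbw7 with reduced substrate affinity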
MITF primary = MITF inhibitors, primary screen, biochemical, AlphaScreen, human; Microphthalmia-associated transcription factor (Homo sapiens), O75030; AlphaScreen MITF homodimerization, bead proximity signal; inhibition, % at 2.6 µM; 0.91% of 650,000 active; AID 1259374, 2018; in the data active = inhibition above about 50%;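 also: 0% = vehicle wells with protein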
Target sequence (O75030 whole entry, looked up): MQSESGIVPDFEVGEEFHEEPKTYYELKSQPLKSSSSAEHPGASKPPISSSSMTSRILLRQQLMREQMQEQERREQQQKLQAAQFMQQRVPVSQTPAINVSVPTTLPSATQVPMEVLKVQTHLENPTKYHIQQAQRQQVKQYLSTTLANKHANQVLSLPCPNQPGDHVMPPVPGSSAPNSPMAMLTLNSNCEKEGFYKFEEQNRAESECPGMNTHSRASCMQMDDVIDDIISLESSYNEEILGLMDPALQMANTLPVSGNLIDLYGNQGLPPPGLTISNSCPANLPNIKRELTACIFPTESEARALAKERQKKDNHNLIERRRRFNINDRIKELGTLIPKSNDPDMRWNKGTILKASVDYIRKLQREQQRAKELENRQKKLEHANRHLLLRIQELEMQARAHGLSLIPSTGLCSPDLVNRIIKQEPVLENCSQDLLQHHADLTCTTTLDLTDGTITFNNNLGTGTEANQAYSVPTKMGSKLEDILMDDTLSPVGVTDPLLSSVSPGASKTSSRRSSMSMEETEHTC
Active calls of the source: *.

SMILES	GPR151 activ	TEAD-YAP block	FBW7 activator	MITF primary
CN(Cc1ccccc1)c1ccnc2c(-c3cccc(O)c3)cnn12	0.7	90.4*	0.1	-9.5
FC(F)(F)c1cccc(CNc2nc(NCc3cccnc3)nc3c2ncn3-c2ccccc2)c1	0.5	47.8*	-0.2	-8.4
O=C1NC(=S)NC(=O)C1=Cc1ccc(N2Cc3ccccc3C2)cc1	-1.1	8.6	0.2	21.0
CCOC(=O)C1=C(C)Nc2nnnn2C1c1ccc(OC)c(OC)c1 (configuration not stated)	-0.1	0.4	-0.1	-2.4
COc1ccc(NC(=O)c2ccc(Br)cc2)c2cccnc12	-0.6	5.3	0.2	23.6
COc1ccc(C)cc1-n1nnnc1SCC(=O)c1[nH]c(C)c(C(C)=O)c1C	0.0	32.7*	-0.1	11.6
O=C(Nc1ccc(Nc2ccccc2)cc1)c1ccc(C(=O)c2ccccc2)o1	2.8	43.1*	-0.1	9.4
COc1ccccc1C(=O)N=c1sc2cc(S(C)(=O)=O)ccc2n1C	0.4	0.6	0.1	-16.5
CS(=O)(=O)N1CCN(C(=O)Nc2ccc([N+](=O)[O-])cc2)CC1	0.1	-12.3	-0.1	0.6
CCOc1cc(/C=C2\SC(=Nc3ccc(C(=O)O)cc3)N(C)C2=O)ccc1O	1.5	46.3*	-0.1	3.5
O=C(COc1ccccc1-c1ccccc1)N/N=C/c1cccnc1	-0.7	47.3*	0.0	-2.1
Cc1ccc(N(CC(=O)NCCC2=CCCCC2)S(C)(=O)=O)cc1	2.3	8.4	0.1	10.8
COc1ccc(-c2cn3nc(C)c(C)nc3n2)cc1OC	0.9	-54.3	-0.4	1.8
OCc1ccc(-c2cnc3ccc(NCc4cccs4)nn23)cc1	-1.1	35.0*	0.1	-8.4
NC(=O)c1ccc(-c2nc(Nc3ccccc3)c3ncn(-c4ccsc4)c3n2)cc1	-0.1	50.3*	0.2	16.0
O=c1ccc2cc(S(=O)(=O)NCc3ccco3)ccc2o1	1.5	-0.8	-0.2	-41.0
CC(=O)NC(c1cccc(Cl)c1)c1cc(Cl)c2cccnc2c1O (configuration not stated)	0.3	35.8*	-0.8	19.2
Cc1c(NC(=O)c2cnn3c(C(F)(F)F)cc(-c4ccco4)nc23)c(=O)n(-c2ccccc2)n1C	-0.6	6.6	-0.1	-8.6
CCOC(=O)c1c(NC(=O)C2CCCO2)sc(C(=O)OC(C)(C)C)c1C (configuration not stated)	-0.7	14.4	0.5	4.3
O=C(CSc1nnc(Cc2ccc(Cl)cc2)o1)Nc1ccccc1	-1.0	-3.2	0.9	14.4
O=C(Nc1ccc2c(c1)OCCO2)c1cc(Br)cc(Br)c1I	0.2	46.8*	-0.1	-0.2
O=C(Cc1ccccc1)NC(c1ccccc1Cl)c1ccc2cccnc2c1O (configuration not stated)	0.8	84.0*	-1.6	16.4
Cc1cnc(Nc2ccncc2)nc1NCc1ccccc1	0.7	40.5*	0.0	21.4
O=C1C(Cl)=C(Nc2cccc(C(F)(F)F)c2)C(=O)N1Cc1ccccc1	-0.4	74.9*	-0.1	-8.7
CN1C(=O)/C(=C\C=C\c2ccco2)SC1=S	1.4	-1.3	-0.8	82.1*
SMILES	GPR151 activ	TEAD-YAP block	FBW7 activator	MITF primary
COc1ccccc1C1/C(=C(\O)c2ccc(C)cc2)C(=O)C(=O)N1c1cccnc1 (configuration not stated)	-1.3	1.6	0.1	8.6
c1cc(-n2cnc3c(Nc4ccc5c(c4)OCO5)nc(NCc4ccc5c(c4)OCO5)nc32)cs1	-1.5	-47.0	-0.1	1.3
CC(=O)Nc1cccc(NC(=O)CCc2ccccc2)c1	0.1	-19.3	0.0	2.0
CCN(CC)C(=O)C1CCCN(c2cccc(C(=O)Nc3ccc(NC(C)=O)cc3)c2)C1 (configuration not stated)	0.7	3.9	0.0	4.1
COc1cc(C2C(C#N)=C(N)Oc3c2ccc2ccccc32)ccc1O (configuration not stated)	1.9	57.8*	-0.1	2.3
CCOc1cccc(C(=O)Nc2ccc3c(c2)OCCO3)c1	-6.1	57.7*	0.1	2.2
O=c1oc(-c2cccc(Cl)c2)nc2sc3c(c12)CCCC3	4.1	6.5	0.6	-1.6
COc1ccc(C2Nc3ccc(C(=O)c4ccccc4)cc3NC3=C2C(=O)CC(C)(C)C3)cc1 (configuration not stated)	-0.5	15.5	0.1	8.0
O=[N+]([O-])c1ccc(N2CCN(S(=O)(=O)c3ccc(Br)cc3)CC2)cc1N1CCOCC1	-2.1	-10.1	0.3	-2.5
Cc1ccc(CN[C@H]2C[C@H]3C(=O)N[C@@H](C)C(=O)N3C2)cc1F	-0.6	-0.9	0.1	-3.0
COC(=O)C1=C(C)Nc2nnnn2C1c1ccc(OC)cc1 (configuration not stated)	-0.9	4.2	0.8	8.3
CC(C)Cc1ccc(C(C)C(=O)O)cc1 (configuration not stated)	0.2	9.8	0.0	2.4
CCOC(=O)CSC1=C(C#N)C(c2ccco2)C(C(=O)Nc2ccccc2F)=C(C)N1 (configuration not stated)	0.8	45.1*	0.2	11.5
CCn1ccc(C(=O)N2CCC(Oc3nc4c(F)cc(F)cc4s3)CC2)n1	-0.1	0.4	2.4*	6.8

Assay outcomes (PubChem)
